# Assay results taken from the supplement of paper PMC8728848.
# The full list was thinned out, with the strongest signals kept by preference.
# B1: Blon2468mut (Bifidobacterium longum) (protein)
# chain: MTFIKQMMPRYVASMTAGIVAAAMAATCAFAPVANADAVSPTQETIQSTGRHFMVYYRAWRDVTMKGVNTDLPDDNWISMYDIPYGVDVVNIFSYVPSGQEEQAQPFYDKLKSDYAPYLHSRGIKLVRGIDYTGVAVNGFRTFMKEQNKTESEATEADYDAYAKQVIDKYMISVGLDGLDIDMQAHPNDADVKISDNVIRALSKHIGPKSAKPDTTMFLYDTNGSYLNPFKNVAECFDYVAYQQYGSSSDRTARAAADYQPYIGNEFVPGLTFPEEGDMNNRWYDATEPYEESHFYQVASYVREHNLGGMFVYALDRDGRNYDEDLRRIVPSNLLWTKTAIAESEGMALDTAKTAANHYLDRMSLRQVIDDNAASADKARDMVGKAANLYETNKAVLGGDYGEGFSNTYDPTLEAGLLGIDISVLQQQIDKSSEIIGADTAESDAKTALRMARDAAIDGLTGKIYTADQVSAWSQALKAALDATVPVPTPDSTDQNGNRDKVTNHKVQGQPKQLSATGISTDIIVAVGVTLAIAGVALSLSRKLS
# Experiments:
# Assay in all cases: glycan array binding signal (z-score within array); higher = stronger binding
# Details in all cases: glycan notation: IUPAC condensed, linker removed
# [1] = biological target: GalNAc(b1-3)GlcNAc
# In short: (§1)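 The binding signal is a Z-score computed within each array. Data were drawn from 3228 arrays in the Consortium for Functional Glycomics database, restricted to those with a known protein sequence. Scores were averaged over arrays of the same protein sequence at different concentrations or buffers, and over linkers, and negative values can be taken as non-binding.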
# [2] = biological target: Glc(a1-4)Glc(a1-4)Glc(a1-4)Glc
# In short: as §1
# [3] = biological target: Glc(b1-6)Glc
# In short: as §1
# [4] = biological target: GlcNAc(b1-2)Man(a1-3)[GlcNAc(b1-2)Man(a1-6)]Man(b1-4)GlcNAc(b1-4)GlcNAc
# In short: as §1
# [5] = biological target: GlcNAc(b1-2)[GlcNAc(b1-4)]Man(a1-3)[GlcNAc(b1-4)][GlcNAc(b1-2)[GlcNAc(b1-6)]Man(a1-6)]Man(b1-4)GlcNAc(b1-4)GlcNAc
# In short: as §1
# [6] = biological target: GlcNAc(b1-3)Gal(b1-4)GlcNAc(b1-3)Gal(b1-4)GlcNAc(b1-3)GalNAc
# In short: as §1
# [7] = biological target: GlcNAc(b1-6)GalNAc
# In short: as §1
# [8] = biological target: Man(a1-2)Man(a1-2)Man(a1-6)[Man(a1-3)]Man
# In short: as §1
# [9] = biological target: Man(a1-2)Man(a1-3)[Man(a1-6)]Man(a1-6)[Man(a1-2)Man(a1-3)]Man(b1-4)GlcNAc(b1-4)GlcNAc
# In short: as §1
# [10] = biological target: Man(a1-3)[Man(a1-6)]Man
# In short: as §1
# [11] = biological target: Man(a1-3)[Man(a1-6)]Man(a1-6)[Man(a1-3)]Man
# In short: as §1
# [12] = biological target: Man(a1-3)[Man(a1-6)]Man(b1-4)GlcNAc(b1-4)GlcNAc
# In short: as §1
# [13] = biological target: Man(a1-3)[Man(a1-6)]Man(b1-4)GlcNAc(b1-4)[Fuc(a1-6)]GlcNAc
# In short: as §1
# [14] = biological target: Man(b1-4)GlcNAc
# In short: as §1
# [15] = biological target: MurNAc(b1-4)GlcNAc
# In short: as §1
# [16] = biological target: Neu5Ac(a2-3)Gal(b1-3)GalNAc6S
# In short: as §1
# [17] = biological target: Neu5Ac(a2-3)Gal(b1-3)[Fuc(a1-4)]GlcNAc(b1-3)Gal(b1-4)[Fuc(a1-3)]GlcNAc
# In short: as §1
# [18] = biological target: Neu5Ac(a2-3)Gal(b1-4)GlcNAc(b1-2)Man(a1-3)[GlcNAc(b1-4)][Neu5Ac(a2-3)Gal(b1-4)GlcNAc(b1-2)Man(a1-6)]Man(b1-4)GlcNAc(b1-4)GlcNAc
# In short: as §1
# [19] = biological target: Neu5Ac(a2-3)Gal(b1-4)GlcNAc(b1-3)Gal
# In short: as §1
# [20] = biological target: Neu5Ac(a2-3)Gal(b1-4)GlcNAc(b1-3)Gal(b1-4)GlcNAc(b1-3)Gal(b1-4)GlcNAc
# In short: as §1
# [21] = biological target: Neu5Ac(a2-3)Gal(b1-4)GlcNAc(b1-3)Gal(b1-4)GlcNAc(b1-3)Gal(b1-4)GlcNAc(b1-2)Man(a1-3)[Neu5Ac(a2-3)Gal(b1-4)GlcNAc(b1-3)Gal(b1-4)GlcNAc(b1-3)Gal(b1-4)GlcNAc(b1-2)Man(a1-6)]GalNAc
# In short: as §1
# [22] = biological target: Neu5Ac(a2-3)Gal(b1-4)GlcNAc(b1-3)Gal(b1-4)[Fuc(a1-3)]GlcNAc
# In short: as §1
# [23] = biological target: Neu5Ac(a2-6)Gal(b1-4)GlcNAc(b1-2)Man(a1-3)[Neu5Ac(a2-3)Gal(b1-4)GlcNAc(b1-2)Man(a1-6)]Man(b1-4)GlcNAc(b1-4)GlcNAc
# In short: as §1
# [24] = biological target: Neu5Ac(a2-6)Gal(b1-4)GlcNAc(b1-2)Man(a1-3)[Neu5Ac(a2-6)Gal(b1-4)GlcNAc(b1-2)Man(a1-6)]Man(b1-4)GlcNAc(b1-4)[Fuc(a1-6)]GlcNAc
# In short: as §1
# [25] = biological target: Neu5Ac(a2-6)Gal(b1-4)GlcNAc(b1-2)Man(a1-6)Man(b1-4)GlcNAc(b1-4)GlcNAc
# In short: as §1
# [26] = biological target: Neu5Ac(a2-6)Gal(b1-4)GlcNAc(b1-3)Gal(b1-4)[Fuc(a1-3)]GlcNAc(b1-3)Gal(b1-4)[Fuc(a1-3)]GlcNAc
# In short: as §1
# [27] = biological target: Neu5Ac(a2-8)Neu5Ac
# In short: as §1
# [28] = biological target: Neu5Ac(a2-8)Neu5Ac(a2-3)Gal(b1-4)GlcNAc
# In short: as §1
binder,measurement,setting,value
B1,glycan array binding signal (z-score),[1],-0.05
same,glycan array binding signal (z-score),[2],-0.064
same,glycan array binding signal (z-score),[3],-0.029
same,glycan array binding signal (z-score),[4],-0.069
same,glycan array binding signal (z-score),[5],-0.091
same,glycan array binding signal (z-score),[6],-0.065
same,glycan array binding signal (z-score),[7],-0.094
same,glycan array binding signal (z-score),[8],-0.034
same,glycan array binding signal (z-score),[9],-0.083
same,glycan array binding signal (z-score),[10],-0.056
same,glycan array binding signal (z-score),[11],0.323
same,glycan array binding signal (z-score),[12],6.11
same,glycan array binding signal (z-score),[13],22.6
same,glycan array binding signal (z-score),[14],-0.072
same,glycan array binding signal (z-score),[15],-0.087
same,glycan array binding signal (z-score),[16],-0.077
same,glycan array binding signal (z-score),[17],0.065
same,glycan array binding signal (z-score),[18],-0.063
same,glycan array binding signal (z-score),[19],-0.065
same,glycan array binding signal (z-score),[20],-0.05
same,glycan array binding signal (z-score),[21],-0.005
same,glycan array binding signal (z-score),[22],-0.04
same,glycan array binding signal (z-score),[23],0.012
same,glycan array binding signal (z-score),[24],-0.077
same,glycan array binding signal (z-score),[25],-0.076
same,glycan array binding signal (z-score),[26],-0.078
same,glycan array binding signal (z-score),[27],-0.066
same,glycan array binding signal (z-score),[28],-0.079
